Results taken from PubChem BioAssay.
Where “and” joins values, the source holds several entries; their conditions need not be identical. Equal values may be shown once. Calls of active or inactive are those of the source. Rule as the data show it, unless noted: active = parasite load remaining mostly below about 12% (no sharp cut-off); inactive = mostly above about 10%.

Key:
[1] = compounds altering viability of human ES cells (AID 493140; call rule not given here;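 also: cells exposed to compounds for four days before counting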); conditions: human embryonic stem cell survival screen; stronger effect = higher value
[2] = P. berghei load reduction in hepatocytes – cell-based, HepG2, luciferase luminescence, HepG2 viability, primary screen (AID 624349);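 also: 100% = mean of DMSO negative control wells on the same plate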; conditions: P. berghei liver stage in HepG2, luciferase luminescence, concentration not given here; parasite load remaining: stronger effect = lower value; viability: measured here: HepG2 viability without parasites
[3] = viability loss with induced miR-34 in A549 – imaging, A549 dox-inducible miR-34, nuclei and caspase counts, primary screen (AID 1347080;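 active = compounds whose cell count with miR-34 switched on is under 0.7 times the count with it off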); conditions: A549 miR-34 inducible, Hoechst nuclei count, 48 h
[4] = MELAS cybrid and Rieske KO viability enhancers – cell-based, MELAS cybrids, Rieske KO mouse fibroblasts, CellTiter-Glo, primary screen (AID 1508586;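 active = mean z-score across replicates of 1.96 or higher in either the MELAS or the Rieske mutant cell line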;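 also: z relative to plate mean and SD of compound and empty wells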); conditions: low glucose
[5] = signal quenchers or enhancers, Cy5 substrate/SSB – biochemical, NIH Clinical Collection, E. coli SSB, artefact control for HCV NS3 helicase inhibitor project (AID 743268; call rule not given here); conditions: Cy5-oligo bound E. coli SSB, fluorescence interference
[6] = test system: Hepatitis C virus NS3 helicase; test: blockers of NS3h binding to DNA – biochemical, fluorescence polarization, NIH Clinical Collection, primary screen (AID 743270; call rule not given here); conditions: NS3 helicase binding to Cy5-dT15 DNA, stronger effect = higher value, concentration not given here
[7] = biological target: Single-stranded DNA-binding protein (Escherichia coli (strain K12)) (UniProt P0AGE0); test: SSB-ssDNA binding inhibitors – biochemical, fluorescence polarization, NIH Clinical Collection, counter-screen for HCV NS3 helicase inhibitor project (AID 743271; in the data active = inhibition above about 28%); conditions: E. coli SSB-DNA binding, stronger effect = higher value, concentration not given here
[8] = compounds distorting NS3 helicase fluorescence signal – biochemical, NIH Clinical Collection, artefact control for HCV NS3 helicase inhibitor project (AID 743272; call rule not given here;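 also: HCV NS3 helicase with a Cy5 labelled single stranded DNA probe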); conditions: fluorescence interference counterscreen, HCV NS3 helicase assay; stronger effect = lower value
[9] = stronger effect = lower value, cell number ratio, induced over uninduced
[10] = measured here: relative caspase fold change +Dox/-Dox
[11] = measured here: total cells with miR-34 induction, stronger effect = lower value
[12] = measured here: total cells without miR-34 induction
[13] = MELAS cybrid survival, CellTiter-Glo 48 h, stronger effect = higher value
[14] = Rieske KO mouse fibroblast survival, CellTiter-Glo 72 h

Compound	survival [1]	parasite load remaining [2]	viability [2]	fold change [3, 9]	fold change [3, 10]	cell count [3, 11]	cell count [3, 12]	z-score [4, 13]	z-score [4, 14]	fluorescence ratio [5]	inhibition [6]	inhibition [7]	fluorescence ratio [8]
CN[C@@H]1[C@H](O[C@H]2[C@H](O[C@@H]3[C@@H](O)[C@H](O)[C@@H](N=C(N)N)[C@H](O)[C@H]3N=C(N)N)O[C@@H](C)[C@]2(O)CO)O[C@@H](CO)[C@H](O)[C@H]1O	13.1 (inactive)	58.9% (inactive) and 103% (inactive)	51% and 87.7%	0.925 (inactive)	1.1	9160	9910	-0.905 (inactive)	-0.0139				
CN[C@@H]1C(O[C@H]2O[C@H](CO)[C@@H](N)[C@H](O)[C@H]2O)O[C@H]2C[C@@H](N)[C@@H](O[C@H]3[C@H](O)[C@@H](O)[C@H](N)C[C@@H]3N)OC2[C@@H]1O (some centres undefined)		95.7% (inactive)	72.5%	1.02 (inactive)	0.823	9080	8920	0.718 (inactive)	-0.268				
CO[C@@H]1[C@@H](O[C@@H]2O[C@H](C)[C@@H](O[C@H]3C[C@@](C)(OC(=O)CC(C)C)[C@@H](O)[C@H](C)O3)[C@H](N(C)C)[C@H]2O)[C@@H](CC=O)C[C@@H](C)[C@@H](O)/C=C/C=C/C[C@@H](C)OC(=O)C[C@H]1OC(C)=O		40.7% (inactive)	45.1%	0.924 (inactive)	0.331	7880	8530	-0.757 (inactive)	-0.227				
C=C1c2c(Cl)ccc(O)c2C(O)=C2C(=O)[C@]3(O)C(O)=C(C(N)=O)C(=O)[C@@H](N(C)C)[C@@H]3[C@@H](O)C12 (some centres undefined)		61.4% (inactive)	104%	0.684 (active)	2.93	5870	8580	-2.33 (inactive)	-2.53				
CCCC1C(=O)N2C(N(C)C)=Nc3ccc(C)cc3N2C1=O (centres undefined)	9.17 (inactive)	172% (inactive)	71.8%	0.881 (inactive)	0.721	8830	10000	0.00688 (inactive)	-0.91				
COC(=O)Nc1nc2ccc(SC(C)C)cc2[nH]1	0.5 (inactive)	92.8% (inactive)	74.8%	0.996 (inactive)	0.586	1650	1660	-2.13 (inactive)	1.04				
O=C1Cc2c([nH]c3ccc(Br)cc23)-c2ncccc2N1		39% (inactive)	165%	0.879 (inactive)	0.672	2970	3380	1.05 (inactive)	-2.27				
CC(=O)O[C@H]1C[C@@]2(C)[C@@H](C[C@@H](O)[C@H]3[C@@]4(C)CC[C@@H](O)[C@@H](C)C4CC[C@@]32C)/C1=C(\CCC=C(C)C)C(=O)O (some centres undefined)		147% (inactive)	140%	0.911 (inactive)	1.1	8570	9410	-3.27 (inactive)	-2.48				
C=CC[N@@+]12CC[C@]34c5ccccc5N5/C=C6\C7N(/C=C(\C53)[C@@H](C[C@@H]41)/C(=C/CO)C2)c1ccccc1[C@@]71CC[N@@+]2(CC=C)C/C(=C\CO)[C@@H]6C[C@@H]12 (some centres undefined)		122% (inactive)	74.4%	0.909 (inactive)	0.771	9290	10200	0.0835 (inactive)	-0.352				
CCC(=O)[C@@]1(C)[C@H](C)C[C@H]2[C@@H]3CCC4=CC(=O)C=C[C@]4(C)[C@H]3[C@@H](O)C[C@@]21C	5.08 (inactive)	104% (inactive)	73.1%	0.901 (inactive)	0.845	7190	7980	-0.53 (inactive)	0.51				
COc1ccc2cc([C@@H](C)C(=O)O)ccc2c1	10.1 (inactive)	124% (inactive) and 104% (inactive)	101% and 92.4%	0.747 (inactive)	1.43	6320	8450	-0.0303 (inactive)	-0.487	0.94 (inactive)	0.66% (inactive)	8.27% (inactive)	0.94 (inactive)
CN[C@H](CC(C)C)C(=O)N[C@H]1C(=O)N[C@@H](CC(N)=O)C(=O)N[C@H]2C(=O)N[C@H]3C(=O)N[C@H](C(=O)N[C@H](C(=O)O)c4cc(O)cc(O)c4-c4cc3ccc4O)[C@H](O)c3ccc(c(Cl)c3)Oc3cc2cc(c3O[C@@H]2OC(CO)[C@@H](O)[C@H](O)[C@H]2O[C@H]2C[C@](C)(N)[C@H](O)[C@H](C)O2)Oc2ccc(cc2Cl)[C@H]1O (some centres undefined)		59.3% (inactive)	113%	0.843 (inactive)	1.57	8980	10700	-0.371 (inactive)	-0.181				
CCCC(=O)Nc1ncnc2c1ncn2[C@@H]1O[C@@H]2OP(=O)(O)OC[C@H]2[C@H]1OC(=O)CCC		71.6% (inactive)	101%	0.912 (inactive)	1.18	9650	10600	0.66 (inactive)	0.0496				
CO[C@@]1(NC(=O)[C@H](C(=O)O)c2ccc(O)cc2)C(=O)N2C(C(=O)O)=C(CSc3nnnn3C)CO[C@@H]21		81.8% (inactive)	98.4%	0.861 (inactive)	1.17	8980	10400	0.452 (inactive)	-0.352				
C[C@@H]1C[C@H]2[C@@H]3C[C@H](F)C4=CC(=O)C=C[C@]4(C)[C@@]3(Cl)[C@@H](O)C[C@]2(C)[C@H]1C(=O)COC(=O)C(C)(C)C	4.25 (inactive)	85.6% (inactive)	86.4%	0.917 (inactive)	0.704	6960	7580	-0.991 (inactive)	-0.15				
CCSc1ccc2c(c1)N(CCCN1CCN(C)CC1)c1ccccc1S2	1.5 (inactive)	77.3% (inactive)	70.9%	0.933 (inactive)	0.655	7330	7860	-1.53 (inactive)	0.455				
